Laboratory results taken from PubChem BioAssay (NCI).
Compounds without any hit were thinned out: in the full panel of roughly 83,000, 20% have a hit.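 Negative percent growth values reflect cell death: -40 means 40% of the cells present at the start died, and -100 means all died.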

Key:
Experiment in all cases: NCI-60 one-dose screen, 48 h (100 = growth as untreated, 0 = no growth, -100 = all killed)
Details in all cases: 10 µM unless noted; active means growth percent below 10; inactive means the rest
NCI-H23 lung = tested on: NCI-H23 lung
NCI-H226 lung = tested on: NCI-H226 lung
NCI-H322M lung = tested on: NCI-H322M lung
HOP-62 NSCLC = tested on: HOP-62 NSCLC
NCI-H460 lung = tested on: NCI-H460 lung
HOP-92 NSCLC = tested on: HOP-92 NSCLC
NCI-H522 lung = tested on: NCI-H522 lung
A549/ATCC NSCLC = tested on: A549/ATCC NSCLC
786-0 renal = tested on: 786-0 renal
COLO 205 colon = tested on: COLO 205 colon
DU-145 prostate = tested on: DU-145 prostate
K-562 leukemia = tested on: K-562 leukemia
MALME-3M melanoma = tested on: MALME-3M melanoma
MDA-MB-231 breast = tested on: MDA-MB-231 breast
RXF 393 renal = tested on: RXF 393 renal
SF-268 CNS = tested on: SF-268 CNS
SF-295 CNS = tested on: SF-295 CNS
SF-539 CNS = tested on: SF-539 CNS
UACC-257 melanoma = tested on: UACC-257 melanoma
M14 melanoma = tested on: M14 melanoma

Measured: growth

Nc1nc(N)c2c(n1)NC(c1cccc(Nc3ccnc4cc(C(F)(F)F)ccc34)c1)CC(c1ccc3c(c1)OCO3)=N2 (stereo not given)
inactive: NCI-H23 lung 82.4% | NCI-H226 lung 97.7% | NCI-H322M lung 96.2% | HOP-62 NSCLC 65.7% | NCI-H460 lung 58.8% | HOP-92 NSCLC 54.4% | NCI-H522 lung 42.2% | A549/ATCC NSCLC 60.3% | 786-0 renal 72.6% | COLO 205 colon 66.2% | DU-145 prostate 86.9% | K-562 leukemia 16.1% | MALME-3M melanoma 72.5% | MDA-MB-231 breast 86.1% | RXF 393 renal 52.2% | SF-268 CNS 68.2% | SF-295 CNS 80% | SF-539 CNS 95.4% | UACC-257 melanoma 77.7% | M14 melanoma 67.3%

Cc1[nH]c(C(=O)Nc2ccccc2OC2CCN(CCN3CCOCC3)CC2)c(Cl)c1Cl
inactive: NCI-H23 lung 97.6% | NCI-H226 lung 79.6% | NCI-H322M lung 99.9% | HOP-62 NSCLC 89.9% | NCI-H460 lung 108% | HOP-92 NSCLC 70.9% | NCI-H522 lung 47.6% | A549/ATCC NSCLC 99% | 786-0 renal 57.5% | COLO 205 colon 102% | DU-145 prostate 105% | K-562 leukemia 57.5% | MALME-3M melanoma 106% | MDA-MB-231 breast 75.9% | RXF 393 renal 83.6% | SF-268 CNS 81.5% | SF-295 CNS 97.7% | SF-539 CNS 89.6% | UACC-257 melanoma 115% | M14 melanoma 106%

CCOC(=O)NCCCC(=O)NCCc1ccccc1
inactive: NCI-H23 lung 98.9% | NCI-H226 lung 96.3% | NCI-H322M lung 106% | HOP-62 NSCLC 108% | NCI-H460 lung 110% | HOP-92 NSCLC 111% | NCI-H522 lung 106% | A549/ATCC NSCLC 107% | 786-0 renal 105% | COLO 205 colon 114% | DU-145 prostate 103% | K-562 leukemia 106% | MALME-3M melanoma 103% | MDA-MB-231 breast 108% | RXF 393 renal 101% | SF-268 CNS 101% | SF-295 CNS 104% | SF-539 CNS 106% | UACC-257 melanoma 103% | M14 melanoma 102%

O=C(/C=C/c1ccccc1)N(C1CCCCC1)C1CCCCC1
inactive: NCI-H23 lung 74.3% | NCI-H226 lung 84.7% | NCI-H322M lung 105% | HOP-62 NSCLC 131% | NCI-H460 lung 86.8% | HOP-92 NSCLC 84.3% | NCI-H522 lung 70.9% | A549/ATCC NSCLC 73.8% | 786-0 renal 82.2% | COLO 205 colon 99.9% | DU-145 prostate 104% | K-562 leukemia 81.1% | MALME-3M melanoma 104% | MDA-MB-231 breast 86% | RXF 393 renal 84.7% | SF-268 CNS 104% | SF-295 CNS 78.1% | SF-539 CNS 105% | UACC-257 melanoma 80.7% | M14 melanoma 87.6%

C=C(C)[C@@H]1CC[C@]2(C(=O)N3CCN(C)CC3)CC[C@]3(C)[C@H](CC[C@@H]4[C@@](C)(CCC(=O)O)[C@H](C(=C)C)CC[C@]43C)[C@@H]12
inactive: NCI-H23 lung 95.4% | NCI-H226 lung 93.3% | NCI-H322M lung 98.5% | HOP-62 NSCLC 95.5% | NCI-H460 lung 78% | HOP-92 NSCLC 78.6% | NCI-H522 lung 73.5% | A549/ATCC NSCLC 65.7% | 786-0 renal 90.2% | COLO 205 colon 94.3% | DU-145 prostate 99.9% | K-562 leukemia 58% | MALME-3M melanoma 87% | MDA-MB-231 breast 91.2% | RXF 393 renal 93.3% | SF-268 CNS 80.6% | SF-295 CNS 78.8% | SF-539 CNS 92.6% | UACC-257 melanoma 83.5% | M14 melanoma 87.1%

CCOC(=O)c1cnn(CC(C)O)c1NC(=O)NCc1ccccc1C(F)(F)F (stereo not given)
inactive: NCI-H23 lung 98.8% | NCI-H226 lung 104% | NCI-H322M lung 97.5% | HOP-62 NSCLC 102% | NCI-H460 lung 109% | HOP-92 NSCLC 84.5% | NCI-H522 lung 60.8% | A549/ATCC NSCLC 82.1% | 786-0 renal 93.8% | COLO 205 colon 112% | DU-145 prostate 105% | K-562 leukemia 86.3% | MALME-3M melanoma 101% | MDA-MB-231 breast 105% | RXF 393 renal 111% | SF-268 CNS 101% | SF-295 CNS 92.6% | SF-539 CNS 98.3% | UACC-257 melanoma 89.7% | M14 melanoma 88.6%

CN(C)c1ccc(/C=C2\C=C(c3nc4ccccc4s3)OC2=O)cc1
inactive: NCI-H23 lung 91.9% | NCI-H226 lung 82.2% | NCI-H322M lung 93.2% | HOP-62 NSCLC 91.7% | NCI-H460 lung 95.2% | HOP-92 NSCLC 77.8% | NCI-H522 lung 89.4% | A549/ATCC NSCLC 94.7% | 786-0 renal 102% | COLO 205 colon 102% | DU-145 prostate 104% | K-562 leukemia 83.8% | MALME-3M melanoma 98.3% | MDA-MB-231 breast 73.9% | RXF 393 renal 110% | SF-268 CNS 98.6% | SF-295 CNS 92% | SF-539 CNS 104% | UACC-257 melanoma 114% | M14 melanoma 101%
